Gal4-VP16 FLuc = VP16 counterscreen qHTS for inhibitors of ROR gamma transcriptional activity; Potency, µM (top dose mostly 53.6 µM), without a hit: top-dose activity, negative = inhibition, hits mostly inhibitors; Drosophila S2 Gal4-VP16 UAS-luciferase, luminescence, 20 h; 310,000 tested, 3.5% active;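 note: Gal4-VP16 expression switched on by copper sulfate through the metallothionein promoter; potency is the fitted concentration of half-maximal effect; nearly all actives have a fitted effect of over 50% in size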
RORg inh = qHTS for inhibitors of ROR gamma transcriptional activity. Nuclear receptor ROR-gamma (Mus musculus), P51450. Drosophila S2 Gal4-RORgamma UAS-luciferase reporter, 20 h. Potency, µM (series often up to 53.6 µM), for the others: at the highest dose activity change, negative = inhibition, actives largely listed as inhibitors. 310,000 tested, 5.4% active. AID 2551, 2010; note: potency is the fitted concentration of half-maximal effect; nearly all actives have a fitted effect of over 60% in size
Target sequence (P51450 whole entry, looked up, the tested form may be a part): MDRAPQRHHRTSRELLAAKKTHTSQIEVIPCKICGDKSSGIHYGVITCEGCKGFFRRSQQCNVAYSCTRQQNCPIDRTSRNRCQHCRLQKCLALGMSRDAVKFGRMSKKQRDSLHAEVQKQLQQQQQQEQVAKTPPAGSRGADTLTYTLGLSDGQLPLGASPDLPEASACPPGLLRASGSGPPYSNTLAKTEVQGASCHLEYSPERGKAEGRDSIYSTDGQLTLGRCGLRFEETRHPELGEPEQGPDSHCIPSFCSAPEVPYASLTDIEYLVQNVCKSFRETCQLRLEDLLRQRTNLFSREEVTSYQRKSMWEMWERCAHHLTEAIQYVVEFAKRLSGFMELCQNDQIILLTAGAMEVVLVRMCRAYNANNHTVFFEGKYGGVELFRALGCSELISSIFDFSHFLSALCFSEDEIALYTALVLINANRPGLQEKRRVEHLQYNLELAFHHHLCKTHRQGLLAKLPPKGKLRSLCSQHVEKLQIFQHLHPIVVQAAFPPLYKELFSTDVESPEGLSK
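Read-out: Photinus luciferase luminescence; inhibitors lower reporter signal. Insect Schneider cells with Gal4-ROR gamma fusion under metallothionein promoter, UAS reporter; 700 uM final copper sulfate induction, 20 hr, ambient temperature.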
B2AR arrestin = qHTS assay of beta-arrestin-biased ligands of beta2-adrenergic receptor; Beta-2 adrenergic receptor (Homo sapiens), P07550; beta-arrestin recruitment to beta2AR, cell-based reporter; Potency, µM (highest dose often 46.1 µM), for inactives: at the top dose activation, most hits filed as activators; 330,000 tested, 0.02% active;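 note: potency is the fitted concentration of half-maximal effect; 0% = DMSO controls and full agonism = EC100 isoproterenol or metaproterenol; nearly all actives have a fitted effect of over 65% in size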
ELG1 DNA repair = qHTS screen for small molecules that inhibit ELG1-dependent DNA repair in human embryonic kidney (HEK293T) cells expressing luciferase-tagged ELG1 | AID 504467, 2011 | HEK293T ELG1-luciferase reporter, luminescence, 16 h; DNA damage induced by 5-fluorouridine | 330,000 tested, 2.3% active | Potency, µM (highest dose often 46.1 µM), for inactives: top-dose activity change, negative = inhibition, most hits filed as inhibitors; note: potency is the fitted concentration of half-maximal effect; nearly all actives have a fitted effect of over 55% in size
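Quantitative HTS, concentration-response format. 2,000 cells/well co-treated with 5-fluorouridine and compound, 16 hr in 5% CO2 at 37 °C; ONE-Glo luminescence read after 30 min.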
TSHR antagonist = Antagonists of the Thyroid Stimulating Hormone Receptor: HTS campaign. TSHR-expressing cells, TSH-stimulated cAMP HTRF, 2 h; active compounds read low. AID 504810, 2011. 330,000 tested, 0.2% active. Thyrotropin receptor (Homo sapiens), P16473. activity change, negative = inhibition, % at 11.5 µM;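 active = activity change below a set negative limit, meaning inhibition stronger than a set level, cut at about -70% in these data; inconclusive = activity change between two set negative limits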
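TSHR-expressing cells, 200/well, pre-treated with compound, then stimulated with EC80 TSH (4nM final) for 2 hours at 37 deg C. cAMP measured by competitive HTRF: anti-cAMP cryptate antibody in lysis buffer plus cAMP-d2, read after 30 minutes at room temperature.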
An asterisk follows results filed as active; ? = inconclusive; / = not tested or not shown. Compounds with a hit are over-represented: about 7.5% of the library has one in this group of screens. Unless noted, calls come from the whole dose curve; as a rule, active = well fitted curve in the direction sought with a large enough effect; inconclusive = small, poorly fitted or top-dose-only effect, or another doubt; inactive = no such curve, though single readings can be large; an effect the other way counts as inactive or inconclusive. Unless noted, % is set by controls: 0 for no effect and ±100 for the full control effect.

SMILES	Gal4-VP16 FLuc	RORg inh	B2AR arrestin	ELG1 DNA repair	TSHR antagonist
CCOCCn1c(=O)c2c(nc3n2CC(C)CN3CCc2ccccc2)n(C)c1=O (centres undefined)	-15%	-9%	0%	?	10
CC(C)CC(=O)Nc1c(C(=O)N2CCN(Cc3ccccc3)CC2)oc2ccccc12	22%	9%	0%	-16%	-5
CCCN1CCN(CCCNC(=O)c2cc3c(s2)-c2ccccc2OC3)CC1	-4%	-20%	0%	?	-72*
COc1ccccc1NC(=O)c1nc(S(=O)(=O)Cc2ccccc2)ncc1Cl	5µM*	7.1µM*	0%	?	-78*
CCOC(=O)c1ccc(NC(=S)NCCc2ccccc2)cc1	?	8.9µM*	0%	3%	-4
Cn1cnc([N+](=O)[O-])c1Sc1ncnc2nc[nH]c12	-6%	6%	1%	0.21µM*	-8
C/C(=N\NC(=S)NCC(C)(C)C)c1cc(F)cc(F)c1O	4µM*	2.8µM*	1%	?	3
C/C(=N\NC(=S)NC(C)C)c1ccc(Cl)c([N+](=O)[O-])c1	?	?	?	3%	-7
Cc1ccc(C(=O)N/C(=C\c2ccc(-c3cc(Cl)ccc3Cl)o2)C(=O)NCc2cccnc2)cc1	-1%	?	-1%	?	8
CC[C@H]1OC(=O)[C@H](C)C(=O)[C@H](C)[C@@H](OC2O[C@H](C)C[C@H](N(C)C)[C@@H]2O)[C@@](C)(OC)C[C@@H](C)C(=O)[C@@H](C)C2N(CCCCn3cnc(-c4cccnc4)c3)C(=O)O[C@@]21C (some centres undefined)	-11%	9%	/	/	/
COc1ccc(NC(=O)Cn2c(C)cc(=O)c3ccccc32)cc1	?	14%	-2%	-28%	-9
COc1ccccc1/C=C/C=N/NC(=O)Cc1cccs1	?	10µM*	0%	?	0
Fc1ccc(COc2ccc(Cl)cc2/C=N/Nc2nc(N3CCCC3)nc(N3CCCC3)n2)cc1	5%	?	0%	-13%	-7
CC[C@H](C)[C@@H](NC(=O)O[C@@H]1C(=O)c2ccc(OC)cc2O[C@H]1c1ccc2c(c1)OCO2)C(=O)OC	4%	31%	/	/	/
COc1ccc(CNC(=S)Nc2ccccc2-c2ccccc2)cc1	7.1µM*	2µM*	0%	-16%	10
COc1cc(/C=C2\SC(=S)N(CCC(=O)Nc3ccccc3O)C2=O)cc(OC)c1OC	?	32%	-1%	7.3µM*	-16
S=c1[nH]cnc2sc(-c3ccccc3)cc12	4.5µM*	1.4µM*	?	?	2
C[C@@H]1CN([C@@H](C)CO)C(=O)c2cc(NS(=O)(=O)c3cccs3)ccc2O[C@H]1CN(C)Cc1ccc(C(F)(F)F)cc1	/	/	0%	16µM*	-19
Cc1ccccc1C(=O)Nc1nnc(-c2ccc(F)cc2)o1	0.45µM*	1.3µM*	0%	-8%	7
CCN(CC)c1ccc(/C=N/Nc2nn[nH]n2)cc1	-4%	-30%	?	?	18
CCCCNC(=S)NNC(=O)c1ccncc1	-3%	?	0%	-4%	14
Cc1cn(C2CC3OCC(NC(=O)C(NC(=O)OC(C)(C)C)C(C)OCc4ccccc4)C3O2)c(=O)[nH]c1=O (centres undefined)	4%	6%	/	/	/
O=C(O)c1ccccc1OCCN1CCCC1=O	2%	17%	0%	-1%	6
CCCCOc1ccc(/C=N/NC(=S)Nc2cccc(C)c2C)cc1	3.2µM*	1.8µM*	5%	-9%	-5
O=[N+]([O-])c1ccc(Nc2ccccc2)c2nonc12	-9%	23%	0%	?	-5
SMILES	Gal4-VP16 FLuc	RORg inh	B2AR arrestin	ELG1 DNA repair	TSHR antagonist
Cc1csc(NC(=O)c2cc3c(s2)-c2ccccc2OC3)n1	-18%	41%	-1%	?	-12
CC1=C([N+](=O)[O-])C(c2ccc3c(c2)OCO3)N(C)C(=O)N1C (centres undefined)	14%	-29%	0%	-8%	10
Cc1ccc(CNC(=O)[C@]2(C(F)(F)F)C[C@H](CCc3ccccc3)CCCO2)o1	-11%	5%	/	/	/
O=C(NCC1COc2ccccc2O1)c1ccc(F)c(S(=O)(=O)N2CCOCC2)c1 (centres undefined)	/	/	0%	-26%	-7
COc1ccc(CCNC(=O)c2cc3c(=O)n4cccc(C)c4nc3n(Cc3ccco3)c2=N)cc1OC	1.1µM*	1.6µM*	?	?	6
CN1CCN(C(=O)c2ccccc2NC(=O)c2ccccc2Br)CC1	0%	-10%	0%	8%	-4
O=C(CCCn1c(=O)[nH]c2ccsc2c1=O)NC1CCCCC1	3%	1%	0%	11%	2
O=C1OC(OC(=O)c2cccnc2Nc2cccc(C(F)(F)F)c2)c2ccccc21 (centres undefined)	-3%	0%	/	/	/
O=C(N/N=C/c1cc(O)ccc1Br)c1cccnc1	1.3µM*	1.8µM*	0%	?	5
Cc1ccc(S(=O)(=O)c2ncccc2N)cc1	1%	23%	0%	-6%	6
O=c1cnnc(N/N=C/c2ccccn2)[nH]1	8%	-1%	-1%	?	2
COc1ccccc1C(=O)Nc1nnc(-c2ccc(F)cc2)o1	11µM*	7.9µM*	0%	3%	-2
CC(C)C[C@H](N)c1nnc(S(=O)(=O)Cc2cccc(F)c2)o1	?	6.3µM*	0%	18%	-16
N#Cc1c2ccc([N+](=O)[O-])cc2[n+]([O-])n1-c1ccccc1	/	/	0%	10µM*	-14
Cc1ccccc1C(=O)NCC(=O)NNC(=S)NC(=O)c1ccccc1	-12%	?	0%	-16%	-4
Cc1ccc(NC(=O)CN2C(=O)NC3(CCc4ccccc43)C2=O)cc1S(=O)(=O)N1CCCCC1 (centres undefined)	/	/	0%	?	20
CCOP(=O)(NC12CC3CC(CC(C3)C1)C2)NC12CC3CC(CC(C3)C1)C2	0%	-29%	0%	12%	8
Clc1ccccc1-c1nccc(NCc2cccs2)n1	-11%	?	/	/	/
COc1ccccc1NS(=O)(=O)c1cc(C(=O)N2CCCC2)ccc1F	/	/	-1%	-3%	-13
O=C(NC1=NCCS1)c1cc(Cl)ccc1Cl	/	/	-1%	13%	-12
COC(=O)C1CN(C(=O)COc2ccc(Cl)cc2C)c2ccccc2O1 (centres undefined)	6%	15%	0%	7%	-13
O=C(Nc1ccccc1C(=O)O)c1cc(S(=O)(=O)Nc2cccc(F)c2)ccc1Cl	-6%	-28%	1%	-9%	-26
